Nrf2 ARE act: activates Nrf2 signaling | Potency, µM (titrated, usually from 46.1 µM), for inactives: top-dose activation, actives largely listed as activators | AREc32 ARE-luciferase reporter (MCF7-derived line), luminescence, 24 h | 410,000 compounds, 0.31% hits; note: % of control where 0% means no effect; nearly all actives have a fitted effect of over 65% in size
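Each well held 1000 AREc32 cells, which were incubated with compound for 24 hr at 37 deg C after overnight attachment, and ARE reporter activity was quantified by firefly luciferase luminescence.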
Nrf2 inh: blocks Nrf2 signaling | A549 ARE-Fluc reporter, luciferase luminescence, 18-24 h | Potency, µM (highest dose often 46 µM), for the others: at the top dose activity change, negative = inhibition, actives largely listed as inhibitors | 360,000 compounds, 2.1% hits | AID 504444; note: % is set by controls: 0 for no effect and ±100 for the full control effect; nearly all actives have a fitted effect of over 60% in size
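Nrf2 activity is the BugLite luminescence, read 15 min after reagent at room temperature, following CellTiter-Fluor cytotoxicity readout (30 min, 37C). Compound titrations were applied for 18-24 h to 5000 A549 ARE_Fluc cells/well in 5% FBS OPTI-MEM.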
A549 tox: counter-screen for Nrf2 inhibitors: cytotoxicity in A549 cells; 390,000 compounds, 0.16% hits; AID 504648; Potency, µM (highest dose often 46 µM), for inactives: at the highest dose activity change, negative = cytotoxicity, most hits filed as inhibitors; A549 ARE-Fluc cells, CellTiter-Fluor viability, 18-24 h; note: % is set by controls: 0 for no effect and ±100 for the full control effect
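Cytotoxicity counterscreen: CellTiter-Fluor fluorescence was measured in A549 ARE_Fluc cells after 18-24 h of compound exposure in a concentration series. The subsequent BugLite luminescent read reports ARE-luciferase activity.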
TGFb SMAD3 inh: inhibitors of TGF-b signaling. HepG2 CAGA-GFP TGF-b/SMAD3 reporter, GFP fluorescence, 18 h; TGF-beta stimulated, 500 pg/mL final. Potency, µM (doses to about 46.1 µM), for inactives: at the highest dose activity, negative = inhibition, hits mostly inhibitors. 410,000 compounds, 1.2% hits. AID 588855; note: % is set by controls: 0 for no effect and ±100 for the full control effect; nearly all actives have a fitted effect of over 65% in size
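HEPG2 CAGA-GFP, 1000 cells/well; 2 h settle, 37 C; cpd via pin tool; TGF-b 500 pg/mL final; 18 h, 37 C; GFP imaging ex488/em500-530; %Activity normalised to -TGF-b and +DMSO controls; CRC fit, curve class.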
HepG2 tox: counter-screen for TGF-b inhibitors: cytotoxicity in HepG2 cells | Potency, µM (series often up to 46.1 µM), inactives show at the top dose activity change, negative = cytotoxicity, usual class: cytotoxic | HepG2 CAGA-GFP viability, ATP luminescence, 18 h | 410,000 compounds, 0.76% hits
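CellTiter-Glo luminescence gave cytotoxicity after 18 hours at 37 degrees C. The cells were HepG2 CAGA-GFP in 1% FBS DMEM, stimulated with 500 pg/mL TGF-beta after compound addition. %Activity was normalised to no-cell wells (complete cell-killing) and DMSO (no toxicity), and curves were fitted and classified.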
An asterisk follows results filed as active; ? = inconclusive; . = no result shown; ! = not confirmed by another sample; [ ] = another dose, or the depositor's remark. Sampled rows, rich in hits. Any-hit rate of the full collection: about 3.6%. Calls come from the whole dose curve; as a rule, active = well fitted curve in the direction sought with a large enough effect; inconclusive = small, poorly fitted or top-dose-only effect, or another doubt; inactive = no such curve, though single readings can be large; an effect the other way counts as inactive or inconclusive. Potency is the fitted concentration of half-maximal effect.

SMILES | Nrf2 ARE act | Nrf2 inh | A549 tox | TGFb SMAD3 inh | HepG2 tox
CCOc1ccc(C(=O)N2CCC(c3noc(-c4ccc(S(=O)(=O)N5CCCC5)cc4)n3)CC2)cc1 | -1% | 15µM* | -17% | ? | -8%
COC(=O)C1=C(c2ccc(F)cc2OCc2ccccc2)C[C@@H]2CC[C@H]1N2C(=O)NCc1ccco1 | 11% | -3% | -2% | 2% | -17%
COc1cccc(Cn2c(-c3cccs3)noc2=O)c1 | 3% | . | 22% | 1% | -23%
Cc1c(-c2cccc(Cl)c2)nc2ccccc2c1C(=O)N1CCC2(CC1)OCCO2 | 3% | -17% | -14% | -17% | -23%
Cc1ccc(-c2nc3c(=O)n(C)c(=O)nc-3n(C)n2)cc1 | . | 3.3µM* | 2.9µM* | 0.79µM* | 1µM*
COc1cccc2c1C(=O)c1c(O)c3c(c(O)c1C2=O)CC(O)(C(C)=NO)CC3OC1CC(N)C(O)C(C)O1 (stereo not given) | -1% | -13% | ? | 6.3µM* | 3%
CN(C)c1ccc(N=O)cc1 | . | . | . | 5µM* | -90%
COC(=O)C1=C(c2ccccc2OCc2ccccc2)C[C@@H]2CC[C@H]1N2C(=O)NCc1ccc(C(F)(F)F)cc1 | -1% | 16µM* | -13% | -49% | 0%
Cc1cccc(N2C(=O)NC(=O)/C(=C\c3cc(C)n(-c4sc5c(c4C#N)CCCC5)c3C)C2=O)c1C | 8% | 3% | -3% | 7.1µM* | 13µM*
COc1ccc(S(=O)(=O)N(CC(=O)NCc2ccccc2OC)c2ccc(C)cc2)cc1 | -1% | . | -15% | ? | -16%
COc1cc(CN2CCc3nc(N4CCN(c5ncccn5)CC4)ncc3C2)cc(OC)c1OC | 4% | . | -10% | ? | -19%
CC(=NCc1ccc2c(c1)OCO2)c1c(O)n(Cc2ccccc2)c(=O)[nH]c1=O | -1% | ? | 9% | ? | 11%
CC(C)COP(=O)(c1ccc(N(C)C)cc1)C(Nc1ccccc1)c1ccccc1 (stereo not given) | 0% | ? | -11% | -6% | -18%
COc1ccc(CN2Cc3cnnn3-c3ccccc3C2C#N)cc1 (stereo not given) | -3% | 7% | 0% | ? | 11µM*
Cc1ccc(NP(=O)(Oc2ccccc2F)Oc2ccccc2F)cc1 | -1% | ? | -16% | ? | -27%
Cc1ccc(Cn2cc(C=O)c3ccccc32)cc1 | 3% | -22% | -3% | 0.35µM* | -38%
CCC1(O)C(=O)OCc2c1cc1n(c2=O)Cc2cc3c(N)cccc3nc2-1 (stereo not given) | -2% | 0.82µM* | ? | ? | 11%
Cc1ccccc1-n1c(/C=C/c2ccccn2)nc2ccccc2c1=O | -1% | -2% | -9% | -16% | -9%
O=c1[nH]c(=O)n(C2CCCCC2)c(O)c1/C=N/N1CCCCC1c1cccnc1 (stereo not given) | -1% | -11% | -1% | 5% | 0%
N#Cc1cc2c(nc1SCC(=O)Nc1cccc(C(F)(F)F)c1)C1CCN2CC1 | 2% | 21µM* | -14% | 2% | -17%
O=Cc1cn(Cc2ccc(F)cc2)c2ccccc12 | 0% | ? | 2% | 0.71µM* | -43%
COC(=O)C1=C(c2ccc(F)cc2OCc2ccccc2)C[C@@H]2CC[C@H]1N2C(=O)NCc1ccc(C(F)(F)F)cc1 | 5% | 18µM* | -9% | -17% | -32%
O=C1Nc2ccccc2/C1=C/c1cnc[nH]1 | 4% | 7.3µM* | 6% | -11% | -12%
CN(C)c1ccc(N=Nc2ccccc2)cc1 | . | . | . | -19% | -23%
CC1C(OC(=O)CCC(=O)NC(C)(C)CO)O[C@H]2OC3(C)CC[C@H]4[C@H](C)CCC1C24OO3 (stereo not given in full) | 5% | ? | -14% | 11% | -27%
SMILES | Nrf2 ARE act | Nrf2 inh | A549 tox | TGFb SMAD3 inh | HepG2 tox
CCC(=NCCCn1ccnc1)c1c(O)n(-c2ccc(OC)cc2)c(=O)[nH]c1=O | -1% | -2% | 0% | 4% | -46%
COCCn1cc(C(=O)N2CCC3(CC2)OCCO3)c2c3ccccc3n(C)c2c1=O | 0% | -2% | 7%[1.84 µM] | -8% | 13%
CC12CC[C@H]3[C@@H](CCC4(O)C[C@H](O)CCC34/C=N/NC(=O)c3ccccc3Cl)C1(O)CCC2C1=CC(=O)OC1 (stereo not given in full) | 0% | -22% | 3% | -18% | -6%
COC1=C(C)C(=O)O[C@]12C(=O)C(C)=C1CCCCN3[C@H]([C@@H]4C[C@H](C)C(=O)O4)CC[C@]132 | 1% | 5% | -1% | ? | -18%
c1cc2c(cc1N1CCCCC1)CNCc1cnnn1-2 | -1% | . | . | 1% | 5%
Ic1ccccc1CN[C@@H]1C2CCN(CC2)[C@@H]1C(c1ccccc1)c1ccccc1 | -1% | -1% | ? | ? | 11µM*
COC(=O)C1=C(c2c(C)noc2C)C[C@@H]2CC[C@H]1N2C(=O)NCCCOC(C)C | 0% | -8% | -13% | -3% | -8%
CC1=CC(=C2C(=O)NC(=S)NC2=O)C=C(C(F)(F)F)N1Cc1ccccc1 | 0% | ? | 15µM* | -16% | 0%
O=C(c1ccc(N2CCCCCC2)c([N+](=O)[O-])c1)N1CCC2(CC1)OCCO2 | -1% | 23µM* | ? | -1% | -28%
COc1ccc(NC(=O)c2cn(CCC#N)nc2-c2ccccc2)cc1 | 0% | -18% | 3% | 21% | -11%
Cn1cccc1CN1CCN(C(=O)COc2ccccc2)CC1 | 0% | -6% | 0% | -1% | 1%
Cc1c(C=O)c2ccccc2n1Cc1cccc(F)c1 | 0% | -12% | -2% | 1.8µM* | -42%
CCOC(=O)[C@]12Cc3c(cc(OC)c(OC)c3OC)[C@H]1N(C)C(=O)c1ccccc12 | 13% | . | . | . | .
O=C(c1ccc(Cl)cc1)C1CCCN(Cc2cccc3cnccc23)C1 (stereo not given) | 3% | ? | -10% | ? | -50%
CC(=O)O[C@@H]1CC[C@]2(C)C3CC[C@@]4(C)C(C[C@@H](O)[C@@H]4O)C3[C@@H](OC(C)=O)C[C@H]2C1 (stereo not given in full) | 0% | -20% | -1% | -3% | 0%
CN1CCCN(C(=O)COc2cccc(C(F)(F)F)c2)CC1 | 0% | 9% | 2% | 0% | 7%
COC(=O)C1=C(c2ccc(OC)c(OC)c2)C[C@@H]2CC[C@H]1N2C(=O)NCCOc1ccccc1Cl | 3% | 2% | 2% | ? | -1%

Source: PubChem BioAssay (National Center for Advancing Translational Sciences (NCATS))
